The values below come from PubChem BioAssay (NCI).

Among the test systems are SK-MEL-2 melanoma; EKVX NSCLC; SN12C renal; UO-31 renal; TK-10 renal; ACHN renal; CAKI-1 renal; CCRF-CEM leukemia; MOLT-4 leukemia; A498 renal.
Holding throughout (assay): NCI-60 one-dose screen, 48 h (100 = growth as untreated, 0 = no growth, -100 = all killed)
Holding throughout (conditions): 10 µM unless noted

The panel holds about 83,000 compounds, 20% with a hit somewhere; the sample as a whole holds those more often.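 Results are percent growth after 48 hours of single-concentration exposure. 100 means growth as in untreated cells, lower positive values show inhibition; negative values down to -100 show cell death.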 Unmarked numbers belong to inactive results. Activity calls are given as the source filed them. Rule for the calls: active = growth percent below 10; inactive = the rest.

For the molecule `O=C(C(=O)N1CCCC1)c1cn(CCCn2cc(C(=O)C(=O)N3CCCC3)c3cc(Br)ccc32)c2ccc(Br)cc12`, the growth with SK-MEL-2 melanoma was 107%; in the experiment with EKVX NSCLC it was 54%; in the experiment with SN12C renal, 83.3%; in the experiment on UO-31 renal it was 72.6%; in the experiment with TK-10 renal it was 92.7%; in the experiment on ACHN renal, 55.2%. For the same molecule, the results for the growth in the experiment with CAKI-1 renal, in the experiment on CCRF-CEM leukemia and in the experiment with MOLT-4 leukemia were 46.7%, 74% and 73.6%, respectively.
As for `COc1ccc(-c2nn(C(=O)NCCN(C)C)cc2-c2ccncc2)cc1Cl`, the growth in the experiment with SK-MEL-2 melanoma was 32.7%; in the experiment with EKVX NSCLC, 43.4%; in the experiment with SN12C renal, 49.6%; with UO-31 renal, 52.6%; in the experiment on TK-10 renal, 17.1%; in the experiment with ACHN renal it was 47.8%. Further, the growth in the experiment with A498 renal is 34.2%; in the experiment on CCRF-CEM leukemia it was 47.9%; with MOLT-4 leukemia, 34.3%.
Take `O=C(Nc1ccc(Br)cc1)c1ccc(Cl)c(Cl)c1`: the growth in the experiment with SK-MEL-2 melanoma is 102%; in the experiment on EKVX NSCLC, 24%; with SN12C renal it was 60.7%; in the experiment with UO-31 renal, 59.1%; in the experiment on TK-10 renal, 107%; with ACHN renal, 18.1%. In addition, the growth was 65.7% in the experiment on A498 renal, 1.53% (active) in the experiment on CCRF-CEM leukemia and 23.3% in the experiment with MOLT-4 leukemia.
`CCNCCCn1c2c(c3ccc(Cl)cc3c1=O)C(=O)c1cc(OC)cnc1-2`: the growth in the experiment with SK-MEL-2 melanoma is 77.1%; in the experiment on EKVX NSCLC, 53.4%; in the experiment with SN12C renal it was 27.6%; with UO-31 renal, 10.3%; in the experiment with TK-10 renal it was 39.9%; with ACHN renal, 8.64% (active). For the same molecule, the growth in the experiment with CAKI-1 renal is 39.9%; in the experiment on CCRF-CEM leukemia it was -37.3% (active); in the experiment on MOLT-4 leukemia, -34% (active).
Turning to `O=[N+]([O-])c1ccc(N/N=C\c2ccc(O)cc2O)nc1`, the growth with SK-MEL-2 melanoma is 28.9%; in the experiment on EKVX NSCLC, 29.3%; with SN12C renal, 50.9%; with UO-31 renal, 28.1%; with TK-10 renal, 22.7%; with ACHN renal it was 26.8%. Further, the growth is 107% in the experiment with A498 renal, 18.8% in the experiment with CCRF-CEM leukemia and 13.6% in the experiment with MOLT-4 leukemia.
Regarding `CC1CCCN(CCCCOc2ccc(-c3ccc(C#N)cc3)cc2)C1` (stereo unspecified), the growth is 88.6% with SK-MEL-2 melanoma; 88.9% in the experiment with EKVX NSCLC; 89.3% with SN12C renal; 74.5% in the experiment on UO-31 renal; 80.6% in the experiment with TK-10 renal; 111% with ACHN renal. The growth was 82.4% in the experiment with A498 renal, 59.4% in the experiment on CCRF-CEM leukemia and 83.4% with MOLT-4 leukemia.
Turning to `Cc1cc(N)cc(C)c1-c1c(Br)cc(N)cc1Br`, the growth with SK-MEL-2 melanoma was 26.6%; in the experiment on EKVX NSCLC, 51.8%; with SN12C renal, 47.9%; in the experiment on UO-31 renal, 36.1%; in the experiment with TK-10 renal, 22.3%; in the experiment with ACHN renal it was 56.2%. For the same molecule, the growth in the experiment on A498 renal was 27.9%; in the experiment with CCRF-CEM leukemia, 8.42% (active); with MOLT-4 leukemia it was 35.1%.
As for `O=C(Nc1ccncc1)C(=O)c1cn(S(=O)(=O)c2cccc(Cl)c2F)c2ccccc12`, the growth in the experiment with SK-MEL-2 melanoma was 60.6%; with EKVX NSCLC it was 59.2%; in the experiment on SN12C renal, 82.9%; with UO-31 renal, 56.9%; in the experiment with TK-10 renal, 112%; with ACHN renal it was 101%. Also, the growth was 72% in the experiment with A498 renal, 66.4% with CCRF-CEM leukemia and 60.2% with MOLT-4 leukemia.
With `CC(=O)N1N=C(C2C(=O)N(C)C(=O)N(C)C2=O)CC1c1ccccc1C(=O)O` (stereo unspecified), the growth in the experiment on SK-MEL-2 melanoma is 102%; with EKVX NSCLC it was 105%; in the experiment with SN12C renal, 101%; with UO-31 renal it was 87.4%; in the experiment with TK-10 renal, 97.6%; with ACHN renal, 98.9%. The growth in the experiment on A498 renal was 91.7%; in the experiment with CCRF-CEM leukemia it was 94.6%; in the experiment with MOLT-4 leukemia, 97.1%.
Consider `CC(=O)Nc1c(Br)cc2c(c1Br)Cc1cc(Br)ccc1-2`, for which the growth in the experiment with SK-MEL-2 melanoma is 99.6%; in the experiment with EKVX NSCLC, 55.3%; in the experiment on SN12C renal, 83.1%; in the experiment with UO-31 renal, 67.3%; in the experiment with TK-10 renal, 109%; with ACHN renal, 60.8%. For the same molecule, the growth is 81.1% with CAKI-1 renal, 66.4% with CCRF-CEM leukemia and 76.9% with MOLT-4 leukemia.
In the case of `CC(=O)C1CCC2C3CC(C)=C4CC(O)CCC4(C)C3CCC12C` (stereo unspecified), the growth is 94.8% in the experiment on SK-MEL-2 melanoma; 79.5% with EKVX NSCLC; 99.2% in the experiment on SN12C renal; 87.7% in the experiment on UO-31 renal; 110% in the experiment on TK-10 renal; 94.8% in the experiment with ACHN renal. Also, the figures for the growth in the experiment with A498 renal, with CCRF-CEM leukemia and in the experiment on MOLT-4 leukemia were 113%, 92.4% and 80%, respectively.
Consider `Nc1c(C(=O)Nc2ccccc2)sc2nc3c(cc12)C(=O)CCC3`, for which the growth is 38.7% with SK-MEL-2 melanoma; 84.6% in the experiment with EKVX NSCLC; 59.8% in the experiment with SN12C renal; 71.1% in the experiment with UO-31 renal; 63.6% in the experiment on TK-10 renal; 49.7% in the experiment on ACHN renal. Also, the figures for the growth in the experiment with A498 renal, in the experiment with CCRF-CEM leukemia and with MOLT-4 leukemia were 37.3%, 16.8% and 43.4%, respectively.
For the molecule `COc1ccc(CNc2c3ccccc3nc3ccccc23)cc1F`, the growth in the experiment on SK-MEL-2 melanoma was 45.1%; in the experiment on EKVX NSCLC, 26.1%; in the experiment on SN12C renal, 25.9%; in the experiment on UO-31 renal it was 13.5%; with TK-10 renal, 36.1%; with ACHN renal, 10.9%. The growth in the experiment with A498 renal was -6.26% (active); in the experiment on CCRF-CEM leukemia, 29.6%; in the experiment with MOLT-4 leukemia it was 8.92% (active).
Consider `COc1ccc2nc(C)cc(Sc3nc4ccccc4s3)c2c1`, for which the growth with SK-MEL-2 melanoma is -99.6% (active); in the experiment with EKVX NSCLC, 42.1%; in the experiment on SN12C renal it was 40.5%; with UO-31 renal, 16.7%; in the experiment on TK-10 renal it was 61.4%; in the experiment with ACHN renal, 33.7%. Also, the growth was 40.7% with A498 renal, 7.21% (active) with CCRF-CEM leukemia and -21.2% (active) with MOLT-4 leukemia.
